{"source": "paper PMC5540273", "about": "(PLoS ONE, 2017);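 further: KINOMEscan kinase panel screen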"}
{"test_system": "T1, ERK1", "T1 construct": "gene MAPK3", "conditions": "concentration: 1 μM, replicates: in singlicate; n = 1", "units": {"%Inh": "%"}}
{"smiles": "CN(C1=C(c2ccccc2)C(=O)NC1=O)c1ccccc1", "note": "[SB-334860]", "%Inh": 1}
{"smiles": "Cl.Nc1ncnc2occ(-c3ccc(NC(=O)Nc4cc(C(F)(F)F)ccc4F)cc3)c12", "note": "[SB-707548]", "%Inh": 0}
{"smiles": "NS(=O)(=O)c1cccc(-c2ccc3nccc(-c4cccc(S(N)(=O)=O)c4)c3c2)c1", "note": "[GW867253]", "%Inh": 0}
{"smiles": "NS(=O)(=O)c1cccc(-c2ccc3ncc(N4CCOCC4)nc3c2)c1", "note": "[GSK1535721]", "%Inh": 0}
{"smiles": "COc1ccc(CNC(=O)NC2CCN(c3ccnc(Nc4ccc(OC)cc4)n3)C2)cc1", "note": "(stereo not drawn) [GSK1379727]", "%Inh": 0}
{"smiles": "Cc1nnc(-c2ccc(C)c(-c3ccc(C(=O)Nc4ccc(NS(C)(=O)=O)cc4)cc3)c2)o1", "note": "[GW702865]", "%Inh": 10}
{"smiles": "Cc1nnc(-c2ccc3occ(-c4ccc(C(C)O)cc4)c3c2)o1", "note": "(stereo not drawn)", "%Inh": 0}
{"smiles": "[2H]C([2H])(c1cccc(C(F)(F)F)c1C)n1ccn2c(=O)nc(N3CCOCC3)cc12", "note": "[GSK2336394]", "%Inh": 0}
{"smiles": "NCC(NC(=O)c1cc(-c2cn[nH]c2)c(-c2ccnc3[nH]ccc23)s1)c1ccccc1.O=C(O)C(F)(F)F.O=C(O)C(F)(F)F", "note": "(stereo not drawn) [GSK1325775]", "%Inh": 0}
{"smiles": "O=C(NCCNc1ccnc(Nc2ccc(F)cc2)n1)Nc1ccccc1F", "note": "[GSK1379880]", "%Inh": 0}
{"smiles": "COc1ccc(S(=O)(=O)NC2CCN(c3cc(C)nc(Nc4cccc(C#N)c4)n3)CC2)cc1.O=C(O)C(F)(F)F", "note": "[GSK1653539]", "%Inh": 0}
{"smiles": "O=C1NC(=O)C(N2CCc3ccccc32)=C1c1cccc(Cl)c1", "note": "[SB-408010]", "%Inh": 0}
